# Measurements: PubChem BioAssay (EPA / NIEHS)
# The source made the active and inactive calls. The calls were made as follows: active = hit-call score of the fitted dose curve at least 0.9, where 1 is the maximum; inactive = score below 0.9.
# Tests used:
# [1] = ATG_M_61_CIS: Attagene CIS-FACTORIAL HepG2 Assay for M61 Transcription Factor (Internal Marker) (AID 2282937); settings: HepG2 Attagene CIS-FACTORIAL M61 internal marker reporter; actives raise or lower the signal
# Outline: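 Multiplexed reporter mRNA assay, HepG2 human hepatoma cells, 24 h treatment. Signal: FAM-labelled, HpaI-digested RT-PCR fragments by CE. Fit: bidirectional, baseline DMSO.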
# [2] = ATG_EGR_CIS: Attagene CIS-FACTORIAL HepG2 Assay for human Early Growth Response 1 (EGR1) (AID 2282938); settings: HepG2 Attagene CIS-FACTORIAL EGR reporter mRNA; actives raise or lower the signal
# Outline: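 Multiplexed cis-reporter system in human hepatoma HepG2 cells, transiently transfected. Cells are dosed for 24 h; reporter transcripts are amplified, fluorescently tagged and sized by capillary electrophoresis, with DMSO as negative control.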
# [3] = ATG_M_19_CIS: Attagene CIS-FACTORIAL HepG2 Assay for M19 Transcription Factor (Internal Marker) (AID 2282939); settings: HepG2 Attagene CIS-FACTORIAL M19 internal marker reporter; actives raise or lower the signal
# Outline: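 Signals come from fluorescence of labelled reporter-specific PCR fragments resolved by capillary electrophoresis, following 24 h treatment of HepG2 cells transfected with cis-promoter reporter units; activity was fitted in both directions relative to DMSO.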
# [4] = ATG_ERE_CIS: Attagene CIS-FACTORIAL HepG2 Assay for Estrogen Response Element (ERE) (AID 2282940); settings: HepG2 ERE cis-reporter, Attagene RNA transcript; actives raise or lower the signal
# Outline: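 Fluorescence of capillary-separated, FAM-labelled reporter cDNA fragments indicates reporter mRNA levels in HepG2 cells exposed to chemicals for 24 h. Transient transfection with cis-regulated units; data fitted in both directions against DMSO.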
# [5] = ATG_Ets_CIS: Attagene CIS-FACTORIAL HepG2 Assay for human Erythroblast Transformation Specific (ETS) (AID 2282941); settings: HepG2 ETS cis-reporter transcription, actives raise or lower the signal
# Outline: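 Bidirectional fit versus DMSO of reporter mRNA signal, detected by RT-PCR and capillary electrophoresis in HepG2 cells transiently transfected with cis-element reporters and dosed 24 h.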
# [6] = biological target: Hepatocyte nuclear factor 3-beta (Homo sapiens) (UniProt Q9Y261); assay: ATG_FoxA2_CIS: Attagene CIS-FACTORIAL HepG2 Assay for human Forkhead box A2 (FOXA2) (AID 2282942); settings: HepG2 cis-reporter transcription factor activity, 24 h; actives raise or lower the signal
# Sequence of Hepatocyte nuclear factor 3-beta (Homo sapiens) (Q9Y261 whole entry, looked up): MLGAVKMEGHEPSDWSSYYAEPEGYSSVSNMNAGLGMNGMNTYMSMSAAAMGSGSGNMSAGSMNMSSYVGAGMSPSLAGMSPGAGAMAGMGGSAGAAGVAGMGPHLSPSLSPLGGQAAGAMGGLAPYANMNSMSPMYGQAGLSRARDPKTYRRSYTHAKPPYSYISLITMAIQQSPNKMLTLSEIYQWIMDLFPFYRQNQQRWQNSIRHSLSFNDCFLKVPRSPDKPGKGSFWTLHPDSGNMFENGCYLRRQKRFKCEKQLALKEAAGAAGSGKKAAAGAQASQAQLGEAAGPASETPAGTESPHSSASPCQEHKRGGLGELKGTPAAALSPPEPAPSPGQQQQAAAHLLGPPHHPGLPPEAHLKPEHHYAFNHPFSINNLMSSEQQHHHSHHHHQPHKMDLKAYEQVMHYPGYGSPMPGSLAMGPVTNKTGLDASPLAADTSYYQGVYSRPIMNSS
# Outline: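 Multiplexed cis-element reporter assay in transiently transfected HepG2. Twenty-four hours post-dosing, RNA was reverse-transcribed, amplified, FAM-labelled, HpaI-digested and separated by CE. Activity gain or loss relative to DMSO.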
# [7] = ATG_FoxO_CIS: Attagene CIS-FACTORIAL HepG2 Assay for human Forkhead box O (FoxO) (AID 2282943); settings: HepG2 Attagene cis-reporter, FoxO element, mRNA; actives raise or lower the signal
# Outline: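 Transfected HepG2 reporter cells exposed to test chemical for 24 h; reporter RNA measured by reverse transcription, PCR and fluorescent capillary electrophoresis; curves fitted for increases and decreases against DMSO.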
# [8] = ATG_GATA_CIS: Attagene CIS-FACTORIAL HepG2 Assay for human GATA Binding Protein (AID 2282944); settings: HepG2 GATA cis-element reporter, Attagene multiplex mRNA; actives raise or lower the signal
# Outline: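 After transfecting HepG2 cells with multiple cis-regulated reporter units, chemicals are dosed for 24 h; isolated RNA undergoes RT-PCR and fluorescent labeling before capillary electrophoresis, with activity expressed against DMSO.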
# [9] = biological target: Bile acid receptor (Homo sapiens) (UniProt Q96RI1); assay: ATG_IR1_CIS: Attagene CIS-FACTORIAL HepG2 Assay for human Nuclear Receptor Subfamily 1 Group H Member 4 (NR1H4), IR1 submotif (AID 2282946); settings: IR1 reporter transcription, actives raise or lower the signal
# Sequence of Bile acid receptor (Homo sapiens) (Q96RI1 whole entry, looked up): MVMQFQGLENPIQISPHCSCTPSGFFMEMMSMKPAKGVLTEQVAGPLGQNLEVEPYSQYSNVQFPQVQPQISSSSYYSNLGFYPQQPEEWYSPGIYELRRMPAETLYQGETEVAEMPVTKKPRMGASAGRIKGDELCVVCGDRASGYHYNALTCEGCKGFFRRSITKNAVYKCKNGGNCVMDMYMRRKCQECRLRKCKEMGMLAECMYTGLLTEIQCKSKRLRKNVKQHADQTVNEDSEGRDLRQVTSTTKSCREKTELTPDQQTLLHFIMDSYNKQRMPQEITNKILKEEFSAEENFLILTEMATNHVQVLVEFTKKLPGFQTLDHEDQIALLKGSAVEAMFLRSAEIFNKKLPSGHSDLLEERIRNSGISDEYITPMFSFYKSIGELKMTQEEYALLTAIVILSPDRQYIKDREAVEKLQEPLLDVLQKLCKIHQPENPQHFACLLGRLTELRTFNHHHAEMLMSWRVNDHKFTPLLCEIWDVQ
# Outline: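 Fluorescence of capillary-separated, HpaI-digested RT-PCR reporter products gave IR1-element mRNA induction in HepG2 cells 24 h after dosing. Endogenous transcription factors drove the cis-regulated reporters; activity was fitted bidirectionally against DMSO.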
# [10] = ATG_GRE_CIS: Attagene CIS-FACTORIAL HepG2 Assay for human Glucocorticoid Response Elements (GRE) (AID 2282947); settings: HepG2 GRE cis-reporter, Attagene multiplex mRNA; actives raise or lower the signal
# Outline: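 Read-out: fluorescent reporter-transcript fragments separated by capillary electrophoresis after RT-PCR. Transiently transfected HepG2 cells carrying cis-element-driven reporter units were dosed for 24 h; gain or loss of signal fitted against DMSO control.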
# [11] = ATG_ISRE_CIS: Attagene CIS-FACTORIAL HepG2 Assay for human Interferon Regulatory Factor 1 (IRF1) binding to an Interferon-Stimulated Response Element (ISRE) (AID 2282948); settings: HepG2 ISRE cis-reporter (Attagene), mRNA transcription readout; actives raise or lower the signal
# Outline: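 Uses HepG2 liver cells transfected with cis-regulated reporters and measures mRNA 24 h post-dosing through RT-PCR, primer-extension labelling and capillary electrophoresis, with DMSO as negative control.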
# [12] = ATG_M_32_CIS: Attagene CIS-FACTORIAL HepG2 Assay for M32 Transcription Factor (Internal Marker) (AID 2282949); settings: HepG2 Attagene cis-factorial M32 reporter, mRNA; actives raise or lower the signal;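 also: background control marker of the multiplexed CIS panel rather than a real target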
# Outline: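 Transient MRTU transfection of HepG2; 24 h compound treatment; TriZol RNA, oligo(dT) RT, reporter PCR, 6-FAM primer extension, HpaI cut, CE. Gain/loss of signal vs DMSO.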
# [13] = ATG_M_06_CIS: Attagene CIS-FACTORIAL HepG2 Assay for M06 Transcription Factor (Internal Marker) (AID 2282950); settings: HepG2 Attagene CIS-FACTORIAL M06 internal marker reporter; actives raise or lower the signal
# Outline: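 HepG2 liver cells, 24 h exposure. Reporter transcripts from transfected cis-element constructs quantified by RT-PCR/capillary electrophoresis fluorescence. Bidirectional curve fit against DMSO.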
# [14] = biological target: Hypoxia-inducible factor 1-alpha (Homo sapiens) (UniProt Q16665); assay: ATG_HIF1a_CIS: Attagene CIS-FACTORIAL HepG2 Assay for human Hypoxia Inducible Factor 1 (HIF1A) (AID 2282951); settings: HepG2 Attagene cis-factorial HIF1a reporter transcription; actives raise or lower the signal
# Sequence of Hypoxia-inducible factor 1-alpha (Homo sapiens) (Q16665 whole entry, looked up): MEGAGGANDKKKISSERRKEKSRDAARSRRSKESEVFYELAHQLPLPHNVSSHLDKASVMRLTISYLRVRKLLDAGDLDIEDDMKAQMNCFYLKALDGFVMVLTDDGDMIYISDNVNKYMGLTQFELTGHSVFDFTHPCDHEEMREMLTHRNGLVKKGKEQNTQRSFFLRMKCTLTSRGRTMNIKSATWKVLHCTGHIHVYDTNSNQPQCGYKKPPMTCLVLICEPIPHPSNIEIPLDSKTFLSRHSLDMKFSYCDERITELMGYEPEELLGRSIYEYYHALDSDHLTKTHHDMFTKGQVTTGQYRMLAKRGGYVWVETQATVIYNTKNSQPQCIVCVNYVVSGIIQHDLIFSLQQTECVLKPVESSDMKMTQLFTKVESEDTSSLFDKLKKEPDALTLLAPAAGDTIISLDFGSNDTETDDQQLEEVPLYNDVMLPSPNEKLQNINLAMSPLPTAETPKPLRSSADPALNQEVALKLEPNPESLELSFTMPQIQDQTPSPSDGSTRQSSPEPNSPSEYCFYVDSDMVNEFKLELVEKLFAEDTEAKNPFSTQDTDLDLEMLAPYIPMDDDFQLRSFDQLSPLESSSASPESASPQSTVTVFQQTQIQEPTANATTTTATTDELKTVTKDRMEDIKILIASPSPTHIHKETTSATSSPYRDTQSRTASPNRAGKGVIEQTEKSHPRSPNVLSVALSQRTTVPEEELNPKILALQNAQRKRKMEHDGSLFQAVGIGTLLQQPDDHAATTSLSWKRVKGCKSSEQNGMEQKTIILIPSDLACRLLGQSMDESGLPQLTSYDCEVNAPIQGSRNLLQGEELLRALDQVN
# Outline: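 Cis-element reporter constructs were transiently transfected into HepG2 cells, which were treated for 24 h; reporter RNA was reverse-transcribed, amplified, labelled and resolved by capillary electrophoresis.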
# [15] = biological target: Hepatocyte nuclear factor 6 (Homo sapiens) (UniProt Q9UBC0); assay: ATG_HNF6_CIS: Attagene CIS-FACTORIAL HepG2 Assay for human Hepatocyte Nuclear Factor 6 (HNF6) (AID 2282952); settings: HepG2 Attagene cis-factorial HNF6 reporter transcription; actives raise or lower the signal
# Sequence of Hepatocyte nuclear factor 6 (Homo sapiens) (Q9UBC0 whole entry, looked up, the tested form may be a part): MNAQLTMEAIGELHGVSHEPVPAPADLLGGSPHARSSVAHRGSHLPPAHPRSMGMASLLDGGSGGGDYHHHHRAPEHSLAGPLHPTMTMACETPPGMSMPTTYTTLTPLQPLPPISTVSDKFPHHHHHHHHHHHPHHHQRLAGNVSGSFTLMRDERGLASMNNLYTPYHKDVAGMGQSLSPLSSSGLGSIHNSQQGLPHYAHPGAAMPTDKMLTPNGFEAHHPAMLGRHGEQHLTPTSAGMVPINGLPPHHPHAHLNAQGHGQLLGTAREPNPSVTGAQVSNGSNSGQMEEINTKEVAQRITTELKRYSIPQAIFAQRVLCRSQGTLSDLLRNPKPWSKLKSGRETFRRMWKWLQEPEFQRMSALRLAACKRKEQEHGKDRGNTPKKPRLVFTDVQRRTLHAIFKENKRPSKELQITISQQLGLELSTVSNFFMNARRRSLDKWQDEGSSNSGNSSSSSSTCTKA
# Outline: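 First, HepG2 cells were transfected with the multiplexed cis reporter library and dosed with chemical for 24 h. Next, RNA was reverse-transcribed, PCR-amplified and fluorescently labelled. Finally, HpaI-digested fragments were read by capillary electrophoresis.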
# [16] = biological target: Heat shock factor protein 1 (Homo sapiens) (UniProt Q00613); assay: ATG_HSE_CIS: Attagene CIS-FACTORIAL HepG2 Assay for human Heat Shock Transcription Factor 1 (HSE) (AID 2282953); settings: HepG2 HSE cis-reporter, Attagene RNA transcription; actives raise or lower the signal
# Sequence of Heat shock factor protein 1 (Homo sapiens) (Q00613 whole entry, looked up, the tested form may be a part): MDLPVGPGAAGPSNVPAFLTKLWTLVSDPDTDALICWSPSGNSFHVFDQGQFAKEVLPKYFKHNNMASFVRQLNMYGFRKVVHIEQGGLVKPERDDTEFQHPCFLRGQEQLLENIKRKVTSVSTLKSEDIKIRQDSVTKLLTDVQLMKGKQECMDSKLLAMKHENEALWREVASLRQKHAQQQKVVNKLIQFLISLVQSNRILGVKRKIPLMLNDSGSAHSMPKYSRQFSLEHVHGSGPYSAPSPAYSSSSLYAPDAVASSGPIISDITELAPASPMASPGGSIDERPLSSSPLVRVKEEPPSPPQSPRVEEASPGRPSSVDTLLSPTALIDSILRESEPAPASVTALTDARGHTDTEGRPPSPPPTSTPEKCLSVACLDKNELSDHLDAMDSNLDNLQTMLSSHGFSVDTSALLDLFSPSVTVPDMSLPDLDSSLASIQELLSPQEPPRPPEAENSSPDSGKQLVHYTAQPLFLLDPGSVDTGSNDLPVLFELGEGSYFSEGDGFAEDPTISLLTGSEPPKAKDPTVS
# Outline: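 Endogenous transcription factor activity captured via cis-promoter reporter units transfected into HepG2; treatment lasted 24 h. Fluorescence intensity of reporter fragments analysed with bidirectional curve fitting, DMSO baseline.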
# [17] = ATG_MRE_CIS: Attagene CIS-FACTORIAL HepG2 Assay for human Metal Responsive Element (MRE) (AID 2282954); settings: HepG2 MRE cis-reporter transcription, Attagene multiplex; actives raise or lower the signal
# Outline: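 RT-PCR/capillary electrophoresis readout of reporter mRNA, 24 h post-dosing, in HepG2 cells transfected with multiplexed cis-regulated reporter constructs. Gain or loss of signal fitted bidirectionally against DMSO baseline.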
# [18] = ATG_GLI_CIS: Attagene CIS-FACTORIAL HepG2 Assay for human Zinc Finger Protein GLI1 (AID 2282945); settings: HepG2, Attagene cis-factorial reporter mRNA, GLI element; actives raise or lower the signal
# Outline: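 Transiently transfected HepG2 cells report endogenous transcription factor activity via cis-element-driven reporter units. After 24 h compound exposure, reporter mRNA was measured by RT-PCR with capillary electrophoresis; bidirectional fitting against DMSO baseline.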
compound,measurement,setting,value
CCCCCCCCCC[N+](C)(C)CCCCCCCCCC,outcome,[1],inactive
same,AC50,[2],6.79 µM (active)
same,outcome,[3],inactive
same,outcome,[4],inactive
same,outcome,[5],inactive
same,outcome,[6],inactive
same,outcome,[7],inactive
same,AC50,[8],100 µM (active)
same,AC50,[9],5.11 µM (active)
same,AC50,[10],8.55 µM (active)
same,AC50,[11],24.9 µM (active)
same,outcome,[12],inactive
same,outcome,[13],inactive
same,outcome,[14],inactive
same,outcome,[15],inactive
same,outcome,[16],inactive
same,AC50,[17],4.45 µM (active)
CC(C)C(=O)OCC(C)(C)C(OC(=O)C(C)C)C(C)C (stereo unspecified),outcome,[2],inactive
same,outcome,[3],inactive
same,AC50,[4],63.6 µM (active)
same,outcome,[5],inactive
same,outcome,[6],inactive
same,outcome,[7],inactive
same,outcome,[8],inactive
same,outcome,[18],inactive
same,outcome,[11],inactive
same,outcome,[12],inactive
same,outcome,[13],inactive
same,outcome,[14],inactive
same,outcome,[15],inactive
same,outcome,[16],inactive
same,outcome,[17],inactive
N#Cc1ccc(N(CC(N)=O)CC(F)(F)F)cc1C(F)(F)F,outcome,[1],inactive
same,AC50,[2],25.3 µM (active)
same,outcome,[3],inactive
same,outcome,[4],inactive
same,outcome,[5],inactive
same,outcome,[6],inactive
same,outcome,[7],inactive
same,outcome,[8],inactive
same,outcome,[18],inactive
same,outcome,[9],inactive
same,outcome,[11],inactive
same,outcome,[12],inactive
same,outcome,[14],inactive
same,outcome,[16],inactive
same,outcome,[17],inactive
Nc1ccc(-c2ccc(N)cc2)cc1,outcome,[1],inactive
same,outcome,[2],inactive
same,outcome,[3],inactive
same,AC50,[4],33.2 µM (active)
same,outcome,[5],inactive
same,outcome,[6],inactive
same,outcome,[7],inactive
same,outcome,[8],inactive
same,outcome,[18],inactive
same,outcome,[11],inactive
same,outcome,[12],inactive
same,outcome,[14],inactive
same,outcome,[16],inactive
same,outcome,[17],inactive
CCOCCOC(C)=O,outcome,[1],inactive
same,outcome,[2],inactive
same,outcome,[3],inactive
same,outcome,[4],inactive
same,outcome,[5],inactive
same,outcome,[6],inactive
same,outcome,[7],inactive
same,outcome,[8],inactive
same,outcome,[18],inactive
same,outcome,[11],inactive
same,outcome,[12],inactive
same,outcome,[14],inactive
same,outcome,[16],inactive
same,outcome,[17],inactive
CCC(C)c1cc([N+](=O)[O-])cc([N+](=O)[O-])c1O (stereo unspecified),outcome,[1],inactive
same,outcome,[2],inactive
same,outcome,[3],inactive
same,outcome,[4],inactive
same,outcome,[5],inactive
same,outcome,[6],inactive
same,outcome,[7],inactive
same,outcome,[8],inactive
same,outcome,[9],inactive
same,AC50,[11],8.83 µM (active)
same,outcome,[12],inactive
same,outcome,[13],inactive
same,outcome,[14],inactive
same,outcome,[15],inactive
same,outcome,[16],inactive
same,AC50,[17],13.5 µM (active)
